Results filed as inconclusive are left out. Calls of active or inactive are those of the source.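 Rule for the calls: active = immobility above 50% at 10 µM after 1 hour; inconclusive = immobility from 15% to 50% at 1 hour; inactive = immobility below 15%.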

One test in a line: Assay for General Anesthetic Phenotype in Xenopus Tadpoles. The following applies: startle-response immobility, 1 h, at 10 µM, stronger effect = higher value. From the text:
Anesthetic development has remained a largely empirical process. There are growing concerns about the cognitive effects of known general anesthetics and acceleration of the onset of neurodegenerative disease. The compounds' toxicity and multiple specific binding targets in the mammalian brain [4] has made them less attractive as drug leads. This assay was designed for the in vivo follow-up testing of compounds in tadpoles. References: [1] S.L. Bianchi, T. Tran, C. Liu, S. Lin, Y. Li, J.M. Keller, R.G. Eckenhoff, and M.F. Eckenhoff, Brain and behavior changes in 12-month-old Tg2576 and nontransgenic mice exposed to anesthetics. Neurobiol Aging 29 (2008) 1002-10. Z. Xie, Y. Dong, U. Maeda, R.D. Moir, W. Xia, D.J. Culley, G. Crosby, and R.E. Tanzi, The inhalation anesthetic isoflurane induces a vicious cycle of apoptosis and amyloid beta-protein accumulation. J Neurosci 27 (2007) 1247-54. P. Honegger, and J.M. Matthieu, Selective toxicity of the general anesthetic propofol for GABAergic neurons in rat brain cell cultures. J Neurosci Res 45 (1996) 631-6. M.F. Eckenhoff, K. Chan, and R.G. Eckenhoff, Multiple specific binding targets for inhaled anesthetics in the mammalian brain. J Pharmacol Exp Ther 300 (2002) 172-9. C.A. Butts, J. Xi, G. Brannigan, A.A. Saad, S.P. Venkatachalan, R.A. Pearce, M.L. Klein, R.G. Eckenhoff, and I.J. Dmochowski, Identification of a fluorescent general anesthetic, 1-aminoanthracene. Proc Natl Acad Sci U S A 106 (2009) 6501-6. W.A. Lea, J. Xi, A. Jadhav, L. Lu, C.P. Austin, A. Simeonov, and R.G. Eckenhoff, A high-throughput approach for identification of novel general anesthetics. PLoS One 4 (2009) e7150.
Pre-limb bud Xenopus tadpoles were obtained in large batches from Nasco, Inc. Batches of 10 tadpoles were placed in 20 mm Petri dishes with approximately 20 ml of pond water ("pond water" is approximately a 20-fold dilution of Ringers saline solution). Compounds were added to the pond water from DMSO stock to obtain 100, 10 and 1 microM concentrations. Tadpoles were then incubated with these solutions for 1 hour, and then scored for "anesthesia". Anesthesia in this case is lack of movement in response to a sharp tap on the Petri dish lid, i.e., a lack of startle response. This correlates well to the loss of righting reflex in rodents and the loss of consciousness in humans. The pond water is then changed, and the return of a startle response is monitored for 24 hours. Immobility at 24 hours is considered death.
Regarding `O=C(Cn1nc(-c2ccc(OC(F)(F)F)cc2)ccc1=O)NCCc1ccccc1`, the immobility was 80% (active).

For `O=C(Cn1nc(-c2cccnc2)ccc1=O)NCCc1ccccc1`, the immobility is 0% (inactive).

For the compound `O=C(Cn1nc(-c2ccncc2)ccc1=O)NCCc1ccccc1`, the immobility was 5% (inactive).

For the compound `CCCCc1ccc(-c2ccc(=O)n(CC(=O)NCCc3ccccc3)n2)cc1`, the immobility was 5% (inactive).

On to `COc1ccc(-c2ccc(=O)n(CC(=O)NCCc3ccccc3)n2)cc1`, for which the immobility was 75% (active).

As for `COc1ccccc1-c1ccc(=O)n(CC(=O)NCCc2ccccc2)n1`, the immobility is 5% (inactive).

`COc1ccc(-c2ccc(=O)n(CC(=O)NCCc3ccccc3)n2)cc1OC`: the immobility was 10% (inactive).

As for `Cc1ccccc1-c1ccc(=O)n(CC(=O)NCCc2ccccc2)n1`, the immobility was 0% (inactive).

On to `Cc1ccc(=O)n(CC(=O)NCCc2ccccc2)n1`, for which the immobility is 5% (inactive).

`O=C(Cn1nc(-c2ccc3c(c2)OCO3)ccc1=O)NCCc1ccccc1`: the immobility is 0% (inactive).

On to `CC(C)c1ccc(=O)n(CC(=O)NCCc2ccccc2)n1`, for which the immobility was 0% (inactive).

For the compound `O=C(Cn1ncccc1=O)NCCc1ccccc1`, the immobility is 0% (inactive).

Regarding `O=C(Cn1nc(-c2ccc(F)cc2)ccc1=O)NCCc1ccccc1`, the immobility is 5% (inactive).

In the case of `CC(C)COc1ccc(-c2ccc(=O)n(CC(=O)NCCc3ccccc3)n2)cc1`, the immobility was 100% (active).

As to `CC(C)(C)c1ccc(-c2ccc(=O)n(CC(=O)NCCc3ccccc3)n2)cc1`, the immobility was 90% (active).

On to `O=C(Cn1nc(C2CC2)ccc1=O)NCCc1ccccc1`, for which the immobility was 0% (inactive).

For the compound `CC(C)Oc1ccc(-c2ccc(=O)n(CC(=O)NCCc3ccccc3)n2)cc1`, the immobility is 95% (active).

In the case of `CN(C)c1ccc(-c2ccc(=O)n(CC(=O)NCCc3ccccc3)n2)cc1`, the immobility is 0% (inactive).

Regarding `O=C(Cn1nc(-c2ccc(C(F)(F)F)cc2)ccc1=O)NCCc1ccccc1`, the immobility is 0% (inactive).

Take `Cc1ccc(-c2ccc(=O)n(CC(=O)NCCc3ccccc3)n2)cn1`: the immobility is 0% (inactive).

Staying with this test, now noted: startle-response immobility, 1 h, measured here: 24 h immobility, toxicity/death, at 10 µM.
Regarding `O=C(Cn1nc(-c2ccc(OC(F)(F)F)cc2)ccc1=O)NCCc1ccccc1`, the immobility was determined as 10%.

The compound `O=C(Cn1nc(-c2cccnc2)ccc1=O)NCCc1ccccc1` displayed an immobility of 15%.

`O=C(Cn1nc(-c2ccncc2)ccc1=O)NCCc1ccccc1` returned an immobility of 10%.

Regarding `CCCCc1ccc(-c2ccc(=O)n(CC(=O)NCCc3ccccc3)n2)cc1`, the immobility was found to be 5%.

On to `COc1ccc(-c2ccc(=O)n(CC(=O)NCCc3ccccc3)n2)cc1`, for which the immobility amounted to 5%.

Compound `COc1ccccc1-c1ccc(=O)n(CC(=O)NCCc2ccccc2)n1` registered an immobility of 15%.

On to `COc1ccc(-c2ccc(=O)n(CC(=O)NCCc3ccccc3)n2)cc1OC`, for which the immobility was determined as 15%.

Take `Cc1ccccc1-c1ccc(=O)n(CC(=O)NCCc2ccccc2)n1`: the immobility worked out at 10%.

`Cc1ccc(=O)n(CC(=O)NCCc2ccccc2)n1` registered an immobility of 15%.

For `O=C(Cn1nc(-c2ccc3c(c2)OCO3)ccc1=O)NCCc1ccccc1`, the immobility came to 0%.

Consider `CC(C)c1ccc(=O)n(CC(=O)NCCc2ccccc2)n1`, for which the immobility was found to be 5%.

Turning to `O=C(Cn1ncccc1=O)NCCc1ccccc1`, the immobility turned out to be 5%.

As to `O=C(Cn1nc(-c2ccc(F)cc2)ccc1=O)NCCc1ccccc1`, the immobility came to 0%.

The compound `CC(C)COc1ccc(-c2ccc(=O)n(CC(=O)NCCc3ccccc3)n2)cc1` showed an immobility of 0%.

`CC(C)(C)c1ccc(-c2ccc(=O)n(CC(=O)NCCc3ccccc3)n2)cc1` displayed an immobility of 10%.

`O=C(Cn1nc(C2CC2)ccc1=O)NCCc1ccccc1`: the immobility came out at 5%.

`CC(C)Oc1ccc(-c2ccc(=O)n(CC(=O)NCCc3ccccc3)n2)cc1` yielded an immobility of 5%.

Compound `CN(C)c1ccc(-c2ccc(=O)n(CC(=O)NCCc3ccccc3)n2)cc1` came in with an immobility of 10%.

For `O=C(Cn1nc(-c2ccc(C(F)(F)F)cc2)ccc1=O)NCCc1ccccc1`, the immobility was found to be 5%.

Consider `Cc1ccc(-c2ccc(=O)n(CC(=O)NCCc3ccccc3)n2)cn1`, for which the immobility stood at 0%.

Source of the values: PubChem BioAssay AID624098 (National Center for Advancing Translational Sciences (NCATS), 2012).
